The values below come from paper PMC7862700, “An all-to-all approach to the identification of sequence-specific readers for epigenetic DNA modifications on cytosine”.

What all share (assay): DAPPL (digital affinity profiling via proximity ligation, sequencing); 10 mM Tris-HCl pH 7.5, 50 mM NaCl, 1 mM DTT, 4% glycerol, room temperature, 30 min; GST-TFs on glutathione beads, 16-mer random dsDNA library, 0.1% formaldehyde crosslink after washing; high values mean tight binding
One assay addresses T1, FEV (Homo sapiens, UniProt Q99581 1-238).
T1 sequence: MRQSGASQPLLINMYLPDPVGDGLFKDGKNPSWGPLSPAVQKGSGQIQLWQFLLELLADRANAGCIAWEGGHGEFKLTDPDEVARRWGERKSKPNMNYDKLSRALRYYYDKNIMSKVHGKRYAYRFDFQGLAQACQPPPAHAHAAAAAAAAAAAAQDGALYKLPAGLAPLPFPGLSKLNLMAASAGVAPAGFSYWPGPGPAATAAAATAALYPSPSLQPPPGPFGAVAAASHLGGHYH
The following applies: protein: recombinant; tags: N-terminal GST; dsDNA, one strand shown. A digest of the protocol:
(§1)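 A tag-only sample was pooled with DNA-barcoded human transcription factors that had been expressed in yeast as GST fusions and captured on glutathione beads. The pools were incubated for 30 min at room temperature with 200 nmole of a random double-stranded 16-mer DNA library in Tris/NaCl/DTT/glycerol buffer, then washed, crosslinked with 0.1% formaldehyde, proximity-ligated (BsaI/T4 ligase, 1 h, 37 °C), PCR-amplified and sequenced on an Illumina NextSeq500. Binding signal is each hexamer's read frequency for a factor divided by its frequency for the tag-only sample.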

Another assay has as its target ETV5 (Homo sapiens, UniProt P41161 1-510). The settings on record: protein: recombinant; tags: N-terminal GST; dsDNA, one strand shown. A digest of the protocol:
as §1

The target of the next assay is HSF1 (Homo sapiens, UniProt Q00613 1-529). The following applies: protein: recombinant; tags: N-terminal GST; chain copies: 3; dsDNA, one strand shown. A digest of the protocol:
as §1

A further assay concerns the target T2, SPIC (Homo sapiens, UniProt Q8N5J4 1-248).
T2 sequence: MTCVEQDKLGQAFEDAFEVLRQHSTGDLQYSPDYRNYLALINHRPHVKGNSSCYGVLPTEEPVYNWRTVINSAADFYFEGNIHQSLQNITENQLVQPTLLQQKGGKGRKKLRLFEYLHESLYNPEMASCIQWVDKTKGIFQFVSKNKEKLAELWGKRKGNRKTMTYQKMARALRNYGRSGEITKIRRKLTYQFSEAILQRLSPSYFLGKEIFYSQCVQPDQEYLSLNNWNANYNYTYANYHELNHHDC
The following applies: protein: recombinant; tags: N-terminal GST; dsDNA, one strand shown. A digest of the protocol:
as §1

Another assay has as its target ELF4 (Homo sapiens, UniProt Q99607 1-663). The following applies: protein: recombinant; tags: N-terminal GST; dsDNA, one strand shown. A digest of the protocol:
as §1

A further assay addresses T3, ELK4 (Homo sapiens, UniProt P28324-2 1-405).
T3 sequence: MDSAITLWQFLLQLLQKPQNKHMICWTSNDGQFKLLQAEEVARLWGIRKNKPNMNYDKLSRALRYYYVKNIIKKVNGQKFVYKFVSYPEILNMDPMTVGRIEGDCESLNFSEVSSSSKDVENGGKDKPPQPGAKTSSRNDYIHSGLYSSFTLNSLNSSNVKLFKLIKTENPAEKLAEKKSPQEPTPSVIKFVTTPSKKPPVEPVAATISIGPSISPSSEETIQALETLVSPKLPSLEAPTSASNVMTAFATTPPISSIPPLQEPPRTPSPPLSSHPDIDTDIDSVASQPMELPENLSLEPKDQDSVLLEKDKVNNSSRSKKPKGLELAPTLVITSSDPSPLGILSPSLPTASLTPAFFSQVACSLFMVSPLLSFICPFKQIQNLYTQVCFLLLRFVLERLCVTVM
The settings on record: protein: recombinant; tags: N-terminal GST; dsDNA, one strand shown. In outline: as §1

In another assay the target is T4, ETV2 (Homo sapiens, UniProt O00321 1-342).
T4 sequence: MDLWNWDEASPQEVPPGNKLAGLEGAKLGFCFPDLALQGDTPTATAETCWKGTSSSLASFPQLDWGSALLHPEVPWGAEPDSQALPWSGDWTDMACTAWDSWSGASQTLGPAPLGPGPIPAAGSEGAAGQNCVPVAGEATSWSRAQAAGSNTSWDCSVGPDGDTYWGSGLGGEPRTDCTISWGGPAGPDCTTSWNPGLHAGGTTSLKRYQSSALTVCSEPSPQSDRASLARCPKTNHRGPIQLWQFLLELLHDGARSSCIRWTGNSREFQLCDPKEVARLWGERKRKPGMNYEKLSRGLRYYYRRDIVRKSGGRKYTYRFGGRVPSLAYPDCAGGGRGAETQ
The following applies: protein: recombinant; tags: N-terminal GST; dsDNA, one strand shown. A digest of the protocol: as §1

Another assay addresses T5, ELF3 (Homo sapiens, UniProt P78545 1-371).
T5 sequence: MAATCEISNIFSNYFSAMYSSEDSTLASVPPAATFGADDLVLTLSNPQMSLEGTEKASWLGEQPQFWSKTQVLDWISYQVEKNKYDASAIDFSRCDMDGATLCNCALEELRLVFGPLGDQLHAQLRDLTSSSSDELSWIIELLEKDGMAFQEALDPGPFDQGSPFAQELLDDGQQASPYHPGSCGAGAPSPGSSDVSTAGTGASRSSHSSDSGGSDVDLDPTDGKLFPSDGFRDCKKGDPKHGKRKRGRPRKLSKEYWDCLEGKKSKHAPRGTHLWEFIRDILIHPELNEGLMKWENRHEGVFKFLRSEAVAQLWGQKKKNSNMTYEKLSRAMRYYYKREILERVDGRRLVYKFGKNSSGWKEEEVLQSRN
The following applies: protein: recombinant; tags: N-terminal GST; dsDNA, one strand shown. A digest of the protocol:
as §1

In a further assay the target is CRX (Homo sapiens, UniProt O43186 1-299). The following applies: protein: recombinant; tags: N-terminal GST; dsDNA, one strand shown. In outline:
as §1

The next assay concerns the target ETV1 (Homo sapiens, UniProt P50549 1-477). The following applies: protein: recombinant; tags: N-terminal GST; dsDNA, one strand shown. In outline: as §1
A further assay deals with T6, ERF (Homo sapiens, UniProt P50548 1-548).
T6 sequence: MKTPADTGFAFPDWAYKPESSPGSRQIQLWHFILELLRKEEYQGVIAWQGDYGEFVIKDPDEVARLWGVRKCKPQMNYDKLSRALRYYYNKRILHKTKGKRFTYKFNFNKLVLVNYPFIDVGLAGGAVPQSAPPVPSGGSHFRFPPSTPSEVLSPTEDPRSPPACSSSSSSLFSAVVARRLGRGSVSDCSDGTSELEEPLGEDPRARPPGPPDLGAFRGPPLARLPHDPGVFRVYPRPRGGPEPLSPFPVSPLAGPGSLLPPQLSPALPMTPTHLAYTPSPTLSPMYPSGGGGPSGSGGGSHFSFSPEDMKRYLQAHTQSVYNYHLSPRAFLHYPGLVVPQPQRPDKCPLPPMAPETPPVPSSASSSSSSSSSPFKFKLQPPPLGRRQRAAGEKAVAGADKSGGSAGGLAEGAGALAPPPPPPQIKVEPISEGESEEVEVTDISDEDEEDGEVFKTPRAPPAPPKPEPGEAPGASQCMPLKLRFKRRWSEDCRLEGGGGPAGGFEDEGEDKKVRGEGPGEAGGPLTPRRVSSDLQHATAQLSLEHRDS
The following applies: protein: recombinant; tags: N-terminal GST; dsDNA, one strand shown. A digest of the protocol:
as §1

The next assay has as its target T7, ETV3L (Homo sapiens, UniProt Q6ZN32 1-361).
T7 sequence: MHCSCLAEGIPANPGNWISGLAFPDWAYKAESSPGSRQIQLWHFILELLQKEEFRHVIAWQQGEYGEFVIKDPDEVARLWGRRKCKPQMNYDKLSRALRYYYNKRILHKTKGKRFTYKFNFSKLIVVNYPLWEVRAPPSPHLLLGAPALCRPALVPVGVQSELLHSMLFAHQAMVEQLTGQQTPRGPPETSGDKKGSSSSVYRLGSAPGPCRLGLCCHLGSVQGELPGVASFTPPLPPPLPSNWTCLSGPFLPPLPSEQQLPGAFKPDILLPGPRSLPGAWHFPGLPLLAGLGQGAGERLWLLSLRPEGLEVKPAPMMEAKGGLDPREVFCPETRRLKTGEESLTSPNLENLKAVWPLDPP
The settings on record: protein: recombinant; tags: N-terminal GST; dsDNA, one strand shown. A digest of the protocol:
as §1

In a further assay the target is T8, ETS2 (Homo sapiens, UniProt P15036 1-469).
T8 sequence: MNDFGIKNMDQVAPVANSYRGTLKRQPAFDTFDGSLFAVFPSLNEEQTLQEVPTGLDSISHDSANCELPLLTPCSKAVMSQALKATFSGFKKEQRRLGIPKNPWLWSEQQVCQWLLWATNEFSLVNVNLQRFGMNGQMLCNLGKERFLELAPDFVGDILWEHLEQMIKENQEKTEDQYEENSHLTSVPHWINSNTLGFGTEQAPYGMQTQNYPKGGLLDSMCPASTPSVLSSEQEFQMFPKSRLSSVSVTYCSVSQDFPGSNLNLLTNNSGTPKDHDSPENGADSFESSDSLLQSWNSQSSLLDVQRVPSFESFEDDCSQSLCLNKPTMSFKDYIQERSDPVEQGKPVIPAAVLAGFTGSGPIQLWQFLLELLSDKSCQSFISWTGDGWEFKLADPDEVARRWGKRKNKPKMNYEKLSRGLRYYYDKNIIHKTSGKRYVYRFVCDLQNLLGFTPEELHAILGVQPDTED
The settings on record: protein: recombinant; tags: N-terminal GST; dsDNA, one strand shown. A digest of the protocol:
as §1

The target of the next assay is T9, SPDEF (Homo sapiens, UniProt O95238 1-335).
T9 sequence: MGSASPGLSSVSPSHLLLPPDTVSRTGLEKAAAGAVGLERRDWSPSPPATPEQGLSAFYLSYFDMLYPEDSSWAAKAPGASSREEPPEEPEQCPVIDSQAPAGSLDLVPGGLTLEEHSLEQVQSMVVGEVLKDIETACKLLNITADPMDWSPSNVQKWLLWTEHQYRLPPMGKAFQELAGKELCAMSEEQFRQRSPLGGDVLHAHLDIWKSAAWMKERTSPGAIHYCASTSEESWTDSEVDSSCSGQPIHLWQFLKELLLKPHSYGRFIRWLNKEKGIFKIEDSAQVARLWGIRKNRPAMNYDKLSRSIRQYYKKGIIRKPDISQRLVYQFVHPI
The following applies: protein: recombinant; tags: N-terminal GST; dsDNA, one strand shown. A digest of the protocol:
as §1

The target of another assay is T10, ETV7 (Homo sapiens, UniProt Q9Y603 1-341).
T10 sequence: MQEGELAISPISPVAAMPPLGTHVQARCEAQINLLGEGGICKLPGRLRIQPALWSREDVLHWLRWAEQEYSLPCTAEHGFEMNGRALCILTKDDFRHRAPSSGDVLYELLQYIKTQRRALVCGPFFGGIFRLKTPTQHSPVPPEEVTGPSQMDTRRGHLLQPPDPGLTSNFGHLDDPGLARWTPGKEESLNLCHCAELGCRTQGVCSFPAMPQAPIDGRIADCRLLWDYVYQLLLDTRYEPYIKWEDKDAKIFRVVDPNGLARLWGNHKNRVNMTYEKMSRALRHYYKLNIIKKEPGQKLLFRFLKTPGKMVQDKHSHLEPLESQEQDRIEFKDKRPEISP
The following applies: protein: recombinant; tags: N-terminal GST; dsDNA, one strand shown. In outline:
as §1

The target of another assay is T11, ELF5 (Homo sapiens, UniProt Q9UKW6-2 1-255).
T11 sequence: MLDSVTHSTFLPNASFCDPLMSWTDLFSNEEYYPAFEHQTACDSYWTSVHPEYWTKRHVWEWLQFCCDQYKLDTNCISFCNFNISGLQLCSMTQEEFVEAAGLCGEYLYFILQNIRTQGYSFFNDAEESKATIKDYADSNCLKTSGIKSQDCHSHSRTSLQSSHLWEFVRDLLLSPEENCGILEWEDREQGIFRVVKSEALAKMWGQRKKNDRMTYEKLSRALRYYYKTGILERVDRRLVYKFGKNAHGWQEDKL
The settings on record: protein: recombinant; tags: N-terminal GST; dsDNA, one strand shown. In outline: as §1

In the next assay the target is T12, ETV3 (Homo sapiens, UniProt P41162-2 1-143).
T12 sequence: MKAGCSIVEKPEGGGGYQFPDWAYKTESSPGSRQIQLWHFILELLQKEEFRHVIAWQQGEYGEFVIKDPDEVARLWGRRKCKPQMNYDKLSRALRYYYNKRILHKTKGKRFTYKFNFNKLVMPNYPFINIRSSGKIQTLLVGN
The following applies: protein: recombinant; tags: N-terminal GST; dsDNA, one strand shown. A digest of the protocol:
as §1

For another assay, the target named is ETV6 (Homo sapiens, UniProt P41212 1-452). The following applies: protein: recombinant; tags: N-terminal GST; dsDNA, one strand shown. A digest of the protocol: as §1
ETV6, sequence (P41212 whole entry): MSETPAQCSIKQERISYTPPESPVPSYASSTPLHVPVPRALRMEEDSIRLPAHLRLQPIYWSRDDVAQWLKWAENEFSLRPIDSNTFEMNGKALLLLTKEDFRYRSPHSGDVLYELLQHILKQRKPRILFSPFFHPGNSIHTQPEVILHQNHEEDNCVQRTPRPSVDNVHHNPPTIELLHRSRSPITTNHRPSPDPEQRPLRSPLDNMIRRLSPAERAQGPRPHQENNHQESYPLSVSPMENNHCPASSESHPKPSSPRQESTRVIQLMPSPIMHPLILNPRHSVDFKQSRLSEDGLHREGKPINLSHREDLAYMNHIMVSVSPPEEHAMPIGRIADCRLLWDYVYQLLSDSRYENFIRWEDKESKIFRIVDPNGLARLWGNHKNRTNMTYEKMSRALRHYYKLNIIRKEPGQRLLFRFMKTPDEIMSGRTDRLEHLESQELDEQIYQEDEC

ETV1, sequence (P50549 whole entry): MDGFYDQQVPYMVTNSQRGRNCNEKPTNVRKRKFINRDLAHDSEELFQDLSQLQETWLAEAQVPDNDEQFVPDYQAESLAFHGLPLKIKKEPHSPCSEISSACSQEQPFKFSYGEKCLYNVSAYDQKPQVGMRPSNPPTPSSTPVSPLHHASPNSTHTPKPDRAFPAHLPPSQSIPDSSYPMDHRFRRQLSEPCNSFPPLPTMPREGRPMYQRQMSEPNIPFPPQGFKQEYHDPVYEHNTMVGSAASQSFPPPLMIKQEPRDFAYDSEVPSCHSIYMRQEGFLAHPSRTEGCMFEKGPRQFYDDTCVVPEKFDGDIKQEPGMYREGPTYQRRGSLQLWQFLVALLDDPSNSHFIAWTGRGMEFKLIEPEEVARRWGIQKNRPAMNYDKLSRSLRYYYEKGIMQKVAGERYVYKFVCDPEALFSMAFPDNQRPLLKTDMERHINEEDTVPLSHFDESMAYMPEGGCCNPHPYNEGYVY
ETV5, sequence (P41161 whole entry): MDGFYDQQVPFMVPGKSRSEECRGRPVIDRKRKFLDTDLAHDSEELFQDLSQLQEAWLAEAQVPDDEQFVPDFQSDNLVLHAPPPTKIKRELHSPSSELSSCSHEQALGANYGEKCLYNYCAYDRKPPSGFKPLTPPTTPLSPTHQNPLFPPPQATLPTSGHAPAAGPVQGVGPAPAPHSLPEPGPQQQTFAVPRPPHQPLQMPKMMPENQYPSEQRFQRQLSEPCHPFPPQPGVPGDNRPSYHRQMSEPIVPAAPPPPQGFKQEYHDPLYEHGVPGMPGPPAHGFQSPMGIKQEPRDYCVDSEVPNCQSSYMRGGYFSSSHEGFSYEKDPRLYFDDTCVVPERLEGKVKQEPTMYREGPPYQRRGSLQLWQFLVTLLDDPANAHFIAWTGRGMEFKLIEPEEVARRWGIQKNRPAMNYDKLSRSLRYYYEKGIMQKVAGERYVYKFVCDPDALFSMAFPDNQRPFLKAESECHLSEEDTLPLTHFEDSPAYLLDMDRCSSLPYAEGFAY
ELF4, sequence (Q99607 whole entry): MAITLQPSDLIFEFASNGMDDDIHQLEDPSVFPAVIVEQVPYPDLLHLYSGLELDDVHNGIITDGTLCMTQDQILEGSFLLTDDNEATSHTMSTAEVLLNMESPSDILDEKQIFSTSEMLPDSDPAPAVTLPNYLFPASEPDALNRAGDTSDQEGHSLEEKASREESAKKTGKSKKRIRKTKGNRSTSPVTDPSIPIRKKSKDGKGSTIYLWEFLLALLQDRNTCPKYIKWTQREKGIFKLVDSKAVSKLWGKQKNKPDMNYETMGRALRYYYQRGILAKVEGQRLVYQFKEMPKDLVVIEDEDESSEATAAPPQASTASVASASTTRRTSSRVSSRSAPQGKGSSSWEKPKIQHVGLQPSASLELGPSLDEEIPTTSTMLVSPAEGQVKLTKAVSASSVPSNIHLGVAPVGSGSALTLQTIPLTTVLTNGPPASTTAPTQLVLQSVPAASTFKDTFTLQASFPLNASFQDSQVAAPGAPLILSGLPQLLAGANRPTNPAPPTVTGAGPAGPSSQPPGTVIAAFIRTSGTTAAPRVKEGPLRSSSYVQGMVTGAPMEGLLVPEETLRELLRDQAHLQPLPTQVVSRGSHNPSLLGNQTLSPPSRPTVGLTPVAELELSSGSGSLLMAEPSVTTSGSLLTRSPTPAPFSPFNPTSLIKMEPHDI
HSF1, sequence (Q00613 whole entry): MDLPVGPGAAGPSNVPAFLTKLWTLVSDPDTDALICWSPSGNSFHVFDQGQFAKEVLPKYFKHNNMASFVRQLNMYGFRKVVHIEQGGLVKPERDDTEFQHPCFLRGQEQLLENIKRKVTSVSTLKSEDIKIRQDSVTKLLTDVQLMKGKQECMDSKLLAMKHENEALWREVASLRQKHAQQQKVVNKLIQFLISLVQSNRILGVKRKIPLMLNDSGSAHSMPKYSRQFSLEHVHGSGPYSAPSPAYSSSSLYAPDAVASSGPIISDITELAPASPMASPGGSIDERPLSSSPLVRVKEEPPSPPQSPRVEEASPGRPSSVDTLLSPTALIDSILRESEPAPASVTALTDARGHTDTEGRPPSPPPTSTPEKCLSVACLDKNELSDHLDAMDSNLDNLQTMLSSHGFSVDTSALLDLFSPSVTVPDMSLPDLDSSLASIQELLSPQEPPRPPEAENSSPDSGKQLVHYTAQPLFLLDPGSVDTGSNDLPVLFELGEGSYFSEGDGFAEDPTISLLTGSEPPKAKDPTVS
CRX, sequence (O43186 whole entry): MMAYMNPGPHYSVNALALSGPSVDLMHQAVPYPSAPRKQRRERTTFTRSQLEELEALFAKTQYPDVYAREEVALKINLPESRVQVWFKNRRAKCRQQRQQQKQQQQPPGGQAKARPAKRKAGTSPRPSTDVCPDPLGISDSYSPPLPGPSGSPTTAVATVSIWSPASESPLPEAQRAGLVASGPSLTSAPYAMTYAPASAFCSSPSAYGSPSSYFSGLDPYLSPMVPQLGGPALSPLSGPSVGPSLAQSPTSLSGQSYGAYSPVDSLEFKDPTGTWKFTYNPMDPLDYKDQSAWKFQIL

As for CCATAA, the binding signal is 1.11 fold enrichment (6-mer frequency, TF over GST control) in the assay with FEV; 1.12 fold enrichment (6-mer frequency, TF over GST control) in the assay with ETV5; 1.29 fold enrichment (6-mer frequency, TF over GST control) with HSF1; 1.33 fold enrichment (6-mer frequency, TF over GST control) with SPIC; 1.19 fold enrichment (6-mer frequency, TF over GST control) in the assay with ELF4; 1.11 fold enrichment (6-mer frequency, TF over GST control) with ELK4. The binding signal with ETV2 is 1.24 fold enrichment (6-mer frequency, TF over GST control); with ELF3, 1.07 fold enrichment (6-mer frequency, TF over GST control); in the assay with CRX it was 1.64 fold enrichment (6-mer frequency, TF over GST control); with ETV1, 1.23 fold enrichment (6-mer frequency, TF over GST control); in the assay with ERF, 1.24 fold enrichment (6-mer frequency, TF over GST control); in the assay with ETV3L it was 1.22 fold enrichment (6-mer frequency, TF over GST control). For the same sequence, the binding signal with ETS2 is 1.22 fold enrichment (6-mer frequency, TF over GST control); with SPDEF, 1.12 fold enrichment (6-mer frequency, TF over GST control); with ETV7, 1.15 fold enrichment (6-mer frequency, TF over GST control); with ELF5 it was 1.1 fold enrichment (6-mer frequency, TF over GST control); with ETV3 it was 1.25 fold enrichment (6-mer frequency, TF over GST control); in the assay with ETV6, 1.21 fold enrichment (6-mer frequency, TF over GST control).
